Assay results taken from the supplement of paper PMC7156485.
± gives the standard deviation of the averaged measurements.

What was measured:
Details in all cases: concentration: 10 µM; 24 h
[1] = tested on: HCC1569; assay: cell number relative to DMSO (% of DMSO); higher = more cells (less growth inhibition / toxicity)
In short: (§1)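 H1.0 nuclear intensity or cell number is expressed as percent of the plate control, with the median of replicates taken. HCC1569 and TDF cells were treated with compounds at 10 µM for 24 h at 37 °C, in triplicate, then fixed and immunostained for H1.0 with DAPI as a nuclear stain. HCC1569 values were smoothed to correct for positional effects.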

[2] = tested on: TDF; assay: as above
In short: as §1

[3] = tested on: TDF; assay: H1.0 immunofluorescence intensity relative to DMSO (% of DMSO); higher = stronger H1.0 induction, active = 120 or more
In short: as §1

[4] = tested on: HCC1569; assay: H1.0 immunofluorescence intensity relative to DMSO (% of DMSO); higher = stronger H1.0 induction, active = 140 or more
In short: as §1
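For H1.0 immunofluorescence intensity relative to DMSO in this document: TDF is a line of transformed human dermal fibroblasts of mesenchymal origin.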
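For cell number relative to DMSO in this document: TDF denotes transformed human dermal fibroblasts of mesenchymal origin.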

| Compound | cell number [1] | cell number [2] | H1.0 immunofluorescence intensity [3] | H1.0 immunofluorescence intensity [4] |
| --- | --- | --- | --- | --- |
| Cc1cc(Nc2nc(-c3ccccc3)nc3ccccc23)n[nH]1 [GSK-3 Inhibitor XIII] | 57 | 46.1 | 112 (inactive) | 182 (active) |
| Cc1nc2ccccn2c(=O)c1CCN1CCC(C(=O)c2ccc(F)cc2)CC1 [Pirenperone] | 99.5 | 100 | 96.5 (inactive) | 103 (inactive) |
| NCC1OC(OC2C(N)CC(N)C(OC3OC(CO)C(O)C(N)C3O)C2O)C(N)CC1O (stereo not given) [Tobramycin (free base)] | 103 | 102 | 107 (inactive) | 106 (inactive) |
| Oc1cc2c(cc1O)CN(C(=S)NCCc1ccc(Cl)cc1)CCC2 [Capsazepine] | 106 | 112 | 91.8 (inactive) | 86.2 (inactive) |
| CC(C)=CCCC(C)=CCCC(C)=CCCC(C)=CCCC(C)=CCCC(C)=CCCC(C)=CCCC(C)=CCCC(C)=CCO [Solanesol] | 104 | 97.8 | 89.9 (inactive) | 93.9 (inactive) |
| COc1cc(C(O)C(=O)O)ccc1O (stereo not given) [hydroxy(4-hydroxy-3-methoxyphenyl)acetic acid] | 99.7 | 99.1 | 94.8 (inactive) | 99.4 (inactive) |
| NCCCC(=O)O | 109 | 106 | 108 (inactive) | 96.5 (inactive) |
| CC(C)(Sc1cc(C(C)(C)C)c(O)c(C(C)(C)C)c1)Sc1cc(C(C)(C)C)c(O)c(C(C)(C)C)c1 [Probucol] | 102 | 106 | 91.9 (inactive) | 91.8 (inactive) |
| Cc1c2c(c(O)c3c(O)cccc13)C(=O)OC2C1C(O)C(=O)C(C(N)=O)=C(O)C1N(C)C (racemic) | 93.9 | 93.1 | 96.4 (inactive) | 102 (inactive) |
| C=C(C)C1CC=C(C(=O)O)CC1 (stereo not given) [Perillic acid] | 102 | 98.7 | 96.4 (inactive) | 92.9 (inactive) |
| COCC(=O)NCC=Cc1ccc2ncnc(Nc3ccc(Oc4ccc(C)nc4)c(C)c3)c2c1 | 76.8 | 94.9 | 98.3 (inactive) | 158 (active) |
| Cc1nc(N)sc1-c1ccnc(Nc2ccc(N3CCOCC3)cc2)n1 | 62.2 | 42.5 | 105 (inactive) | 99.1 (inactive) |
| COc1cc(Nc2c(C#N)cnc3cc(OCCCN4CCN(C)CC4)c(OC)cc23)c(Cl)cc1Cl [Bosutinib] | 67 | 7.38 | 135 (active) | 39.6 (inactive) |
| CC(C)(Sc1ccc(CCN(CCCCC2CCCCC2)C(=O)NC2CCCCC2)cc1)C(=O)O | 101 | 107 | 95.7 (inactive) | 87.6 (inactive) |
| Cc1cnc(Nc2ccc(N3CCN(C)CC3)cc2)nc1Nc1cccc(S(=O)(=O)NC(C)(C)C)c1 | 31.4 | 98.6 | 97.9 (inactive) | 174 (active) |
| CNC1C(OC2OC(CO)C(N)C(O)C2O)OC2CC(N)C(OC3C(N)CC(N)C(O)C3O)OC2C1O (stereo not given) [Apramycin] | 106 | 96.3 | 98.5 (inactive) | 117 (inactive) |
| CC1OC(OC2C(Oc3cc(O)c4c(=O)cc(-c5ccc(O)cc5)oc4c3)OC(CO)C(O)C2O)C(O)C(O)C1O (stereo not given) [Rhoifolin] | 102 | 112 | 88.4 (inactive) | 89.9 (inactive) |
| COc1ccc(-c2cc(=S)ss2)cc1 [Anethole trithione] | 93.6 | 104 | 98.2 (inactive) | 103 (inactive) |
| CN(C)CCCn1cc(C2=C(c3c[nH]c4ccccc34)C(=O)NC2=O)c2ccccc21 [Bisindolylmaleimide I] | 85.8 | 80.3 | 111 (inactive) | 131 (inactive) |
| C[N+]1(C)CCC(OC(=O)C(c2ccccc2)c2ccccc2)CC1.[I-] [4-DAMP methiodide] | 100 | 105 | 98.6 (inactive) | 101 (inactive) |
| Cn1ccc(NC(=O)c2cc(Oc3ccc(C(=O)N4CCC4)c(F)c3)c3c(c2)OC(C)(C)C3)n1 | 103 | 94.2 | 102 (inactive) | 105 (inactive) |
| Cl.NOCC(=O)O.NOCC(=O)O [O-(Carboxymethyl)hydroxylamine hemihydrochloride] | 107 | 97.9 | 99.1 (inactive) | 105 (inactive) |
| COc1cc2ncnc(Nc3ccc(O)c(Br)c3)c2cc1OC [JAK3 Inhibitor II] | 88.7 | 115 | 83.8 (inactive) | 127 (inactive) |
| O=C([O-])c1cc(=O)c2c(OCC(O)COc3cccc4oc(C(=O)[O-])cc(=O)c34)cccc2o1.[Na+].[Na+] [Disodium Cromoglycate] | 98.4 | 98.3 | 90.6 (inactive) | 103 (inactive) |
| NCCCS(=O)(=O)[O-].[Na+] [3-Amino-1-propanesulfonic acid sodium] | 94.4 | 99.3 | 93.2 (inactive) | 91.9 (inactive) |

| Compound | cell number [1] | cell number [2] | H1.0 immunofluorescence intensity [3] | H1.0 immunofluorescence intensity [4] |
| --- | --- | --- | --- | --- |
| CCCCCC(O)C=CC=CC=CC(O)CC=CCCCC(=O)O (stereo not given) | 101 | 100 | 94.8 (inactive) | 107 (inactive) |
| CC(C)NCC(O)c1ccc(O)c(O)c1.Cl (racemic) | 104 | 94 | 97.4 (inactive) | 99 (inactive) |
| O.O.O=c1c(O)c(-c2ccc(O)c(O)c2)oc2cc(O)cc(O)c12 [Quercetin dihydrate] | 88.6 | 98.7 | 90.2 (inactive) | 134 (inactive) |
| CC(Nc1nc(N2CCCC2)nc2ccccc12)c1ccccc1 (stereo not given) [N-(1-phenylethyl)-N-[2-(1-pyrrolidinyl)-4-quinazolinyl]amine] | 83.8 | 75.1 | 123 (active) | 120 (inactive) |
| O=C(O)c1cn(C2CC2)c2cc(N3C[C@@H]4C[C@H]3CN4)c(F)cc2c1=O | 99.1 | 109 | 91.9 (inactive) | 102 (inactive) |
| CC[C@H](C)[C@H](N)C(=O)N1CCC[C@H]1C(=O)N[C@H](C(=O)O)[C@@H](C)CC | 102 | 85.3 | 97.2 (inactive) | 103 (inactive) |
| CC1(C2CCCC2)Cc2cc(OCC(=O)O)c(Cl)c(Cl)c2C1=O (stereo not given) | 103 | 107 | 91.9 (inactive) | 84.5 (inactive) |
| CC(C)Cc1ccc(CC(=O)O)cc1 [(4-isobutylphenyl)acetic acid] | 101 | 110 | 91.5 (inactive) | 93.1 (inactive) |
| Fc1ccc(Cl)cc1-c1nc(Nc2ccncc2)c2nccnc2n1 | 98.4 | 91.6 | 98.2 (inactive) | 113 (inactive) |
| O=C(O)CCCCCCCC(=O)O [Azelaic acid] | 102 | 101 | 98.2 (inactive) | 89.8 (inactive) |
| CC(C)(C)c1cc(O)ccc1O [tert-Butylhydroquinone] | 104 | 97.2 | 96.4 (inactive) | 89.1 (inactive) |
| COc1ccc(-c2cc(=O)c3c(O)cc(O)cc3o2)cc1 [Acacetine] | 98.4 | 95.3 | 100 (inactive) | 90.7 (inactive) |
| CC12CCC3c4ccc(O)cc4CC(CCCCCCCCCS(=O)CCCC(F)(F)C(F)(F)F)C3C1CCC2O (stereo not given) [Fulvestrant] | 94.7 | 94.3 | 104 (inactive) | 110 (inactive) |
| CC(C)(C#N)c1cc(Cn2cncn2)cc(C(C)(C)C#N)c1 [Anastrozole] | 102 | 101 | 99.4 (inactive) | 102 (inactive) |
| CC1(C)C=Cc2c(ccc3c2OC[C@@H](c2ccc(O)cc2O)C3)O1 | 99.4 | 93.1 | 101 (inactive) | 109 (inactive) |
| C=C1CCC(O)CC1=CC=C1CCCC2(C)C1CCC2C(C)CCC(O)C(C)(C)O [24(R),25-Dihydroxyvitamin D3] | 105 | 98.9 | 101 (inactive) | 93.7 (inactive) |
| Cc1cc(I)ccc1Nc1c(C(=O)NOCC2CC2)cc(F)c(F)c1F | 97.2 | 95.6 | 91.1 (inactive) | 116 (inactive) |
| O=c1[nH]c2cc(Cl)ccc2c(O)c1-c1cccc(Oc2ccccc2)c1 | 108 | 94.2 | 91.7 (inactive) | 88.2 (inactive) |
| COC(=O)c1c(C)[nH]c(C)c1C(=O)c1ccccc1Cc1ccccc1 | 102 | 102 | 92.3 (inactive) | 129 (inactive) |
| O=C1CC(c2ccc(O)c(O)c2)Oc2cc(OC3OC(CO)C(O)C(O)C3O)cc(O)c21 (stereo not given) [Eriodictyol-7-O-glucoside] | 101 | 94.3 | 97.7 (inactive) | 89.3 (inactive) |
| COc1cc(C(=O)OCCC[NH+]2CCC[NH+](CCCOC(=O)c3cc(OC)c(OC)c(OC)c3)CC2)cc(OC)c1OC.[Cl-].[Cl-] [Dilazep hydrochloride] | 94.8 | 90.1 | 108 (inactive) | 107 (inactive) |
| CC(C)c1ccc(C(=O)N=C(N)N)cc1S(C)(=O)=O [N''-[4-isopropyl-3-(methylsulfonyl)benzoyl]guanidine] | 101 | 93.4 | 99.1 (inactive) | 100 (inactive) |
| CCCCNC(=O)NS(=O)(=O)c1ccc(C)cc1 [Tolbutamide] | 102 ± 3.9 | 108 ± 11 | 93 (inactive) | 101 (inactive) |
| CCCCCCCCC=CCCCCCCCC(=O)O [9(E)-Octadecenoic acid] | 100 | 108 | 94.9 (inactive) | 101 (inactive) |
| C=CC[N+]1(C2CC3C4CCC5CC(O)C(N6CCOCC6)CC5(C)C4CCC3(C)C2OC(C)=O)CCCC1.[Br-] (stereo not given) [Rocuronium bromide] | 107 | 104 | 99.6 (inactive) | 99.4 (inactive) |
